Source: the supplement of paper PMC3724861
The entries come from a sample that favours hits as a whole. No count for the full screen is at hand. Values without a mark were called inactive.

System: T1, Caupolican (Caup) homeodomain DNA-binding domain
T1 sequence: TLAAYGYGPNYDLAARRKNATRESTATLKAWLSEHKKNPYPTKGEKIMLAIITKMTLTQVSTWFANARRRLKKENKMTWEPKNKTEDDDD
Test: PBM E-score (8-mer, recovered from the published 9-mer minima) (E-score (dimensionless, -0.5 to 0.5)); Drosophila protein; higher = stronger relative binding preference, active = 0.31 or more
Outline: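 An enrichment score, with higher meaning stronger, expresses relative binding preference for each short DNA word. The protein used was Caup's homeodomain DNA-binding domain (residues 214-303), produced by in vitro transcription and translation and tested at 100 nM on custom-designed protein binding microarrays. The 8-mer values were recovered from published 9-mer scores, each equal to the lower of its two constituent 8-mer scores.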

In order of falling “PBM E-score” value:
1. ATTGTAAC  0.308
2. GTGACAAC  0.303
3. CAGGTACA  0.298
4. GACAAGAA  0.297
5. CGTGTAGA  0.29
6. AATAACAC  0.284
7. CGTGTGTA  0.283
8. CTGACAAC  0.281
9. GTTGTAAA  0.279
10. GTGGTACA  0.277
11. GTGTATCA  0.276
12. CGTGTAGC  0.276
13. ATGACAAT  0.274
14. CGCTTGTC  0.272
15. TAGGTACA  0.271
16. CACTACAA  0.266
17. AGCTTGTC  0.261
18. ACATATTG  0.26
19. ATAGACAC  0.259
20. ACTACAAA  0.256
21. TACAAAAA  0.255
22. ATGACAAA  0.248
23. GATGTTTA  0.247
24. ATTGTAAA  0.246
25. AACATTGA  0.243
26. AACAAGAG  0.243
27. AATAACAG  0.241
28. AGTAACAC  0.24
29. ATTTGTAG  0.239
30. ACATATCG  0.238
31. ATTAGATG  0.235
32. ATCTACAC  0.227
33. GACTACAA  0.222
34. ACGCAACA  0.215
35. AATGTTTA  0.213
36. CCTACAAC  0.21
37. AACAAAAT  0.209
38. AGTGTACC  0.207
39. TTAGACAA  0.206
40. CACTACAC  0.206
41. ATGACAGC  0.202
42. CTGTATCC  0.2
43. ATGTCCAG  0.2
44. CATGACTA  0.198
45. ATATATTC  0.192
46. AGTAACAG  0.19
47. ACTACAAT  0.19
48. AAGGATGT  0.185
49. AACAAAAC  0.179
50. AACTACAG  0.177
51. CCTGTAAC  0.176
52. CAAAGTAC  0.172
53. ACCTACAA  0.171
54. CCTGTTTC  0.17
55. GCTACAAC  0.169
56. ATAGACAG  0.16
57. AACATTGG  0.159
58. CACATGGA  0.156
59. AACTACGT  0.151
60. ACGTATCG  0.15
61. CTGTATCA  0.15
62. AATGTTTC  0.143
63. AACAAAAA  0.141
64. GACAAAAC  0.137
65. AAGTATCG  0.134
66. AATTAGAC  0.132
67. CTGACAAA  0.132
68. ACCATGGT  0.127
69. ACAGTAAA  0.124
70. AACTACCT  0.122
71. ACTAGATG  0.121
72. ACACCTCT  0.111
73. AAGATGGT  0.109
74. TAGTGTGA  0.108
75. CCATATTA  0.105
76. TTTGAAAA  0.105
77. AAGCATTG  0.102
78. ATGGTACG  0.0989
79. AAATGCAA  0.0939
80. CTAGACAA  0.0936
81. AATTAAAA  0.0931
82. CACAAGAC  0.0913
83. ATTTAGTC  0.0884
84. CACAAGAA  0.0855
85. ACTGTTCA  0.0851
86. CGATCATA  0.0822
87. CTTTGTCA  0.0793
88. AACAAAGA  0.0783
89. CCATAGCA  0.0725
90. ATAGCTTG  0.0692
91. CAACCTGG  0.0642
92. AGTAAGAA  0.06
93. GTCATCTA  0.0593
94. CAACTCAC  0.0566
95. TCCATGGA  0.0552
96. CTGGTACC  0.0519
97. ACCATGGC  0.0502
98. ATGGTACC  0.0486
99. TCTCACAA  0.048
100. ACAGTTTG  0.0438
101. CATATCGG  0.0413
102. ATTCAGTG  0.034
103. TAGATGGA  0.0256
104. CCATATCA  0.0253
105. CTTGGATC  0.0244
106. AGTTAAGC  0.0239
107. ACCATGGA  0.0206
108. CGTCTATC  0.0194
109. CATCTTAG  0.0142
110. CACTCTTC  0.0141
111. ATGCGAAA  0.0128
112. ACACCGTC  0.0118
113. CAGCGAAC  0.0117
114. CCATATTC  0.011
115. GGATCGCA  0.00822
116. CTAACGAG  0.0026
117. ATCATGGA  0.00242
118. ATGGCGTA  0.002
119. CGCTTGAA  0.0019
120. AGTAAGTG  0.00023
121. GCATGAGA  -0.0059
122. CTTTTCGC  -0.012
123. CTCGTGAC  -0.0131
124. CCACAGGA  -0.0146
125. CGTGAACC  -0.0185
126. CCCCAAAC  -0.0197
127. CACCCTAG  -0.0221
128. ATCGAAAC  -0.0231
129. CTCGCACA  -0.0236
130. AGCTTGTG  -0.0301
131. ATCATGGG  -0.0312
132. AGAGTCAC  -0.0337
133. ATTGCCCG  -0.0341
134. TGCACGCA  -0.0359
135. ATAGCTCA  -0.0365
136. ATCGCAAG  -0.0386
137. CACCCGAA  -0.0428
138. CTTGCTGC  -0.0454
139. CTTCCAAG  -0.0467
140. AAGTATCC  -0.0551
141. CACATGGG  -0.0556
142. GAGATGGA  -0.0584
143. ATCATGGC  -0.0613
144. CCGTTCTC  -0.0675
145. GTCCCTAA  -0.0722
146. AATCTTAG  -0.0734
147. ACGTTCCG  -0.0768
148. CTCTCCTC  -0.078
149. ACCAGCTG  -0.0781
150. CACATGGC  -0.0837
151. CGCAGGAC  -0.0855
152. GCATCGTA  -0.088
153. GGCTTGGA  -0.0906
154. AGGACCTG  -0.102
155. GGCTTGAA  -0.103
156. AGAGGTGG  -0.107
157. GCTCCATA  -0.111
158. CCTCCGCA  -0.12
159. CTAGAGCA  -0.132
160. GGAGTGGA  -0.133
161. TGCGCCCA  -0.134
162. CGACCGGC  -0.141
163. ACCCGCAG  -0.142
164. GCACACCC  -0.143
165. AGAGTGCG  -0.148
166. ATCTCCCC  -0.153
167. AGGCGTCG  -0.157
168. ACGGTGGC  -0.158
169. GACCGCAC  -0.162
170. CCGACGCG  -0.167
171. AAGCCAGG  -0.171
172. CAAGCCCC  -0.174
173. AGACCGGG  -0.179
174. AGCGCGGC  -0.184
175. GAGCGGCA  -0.199
176. GGAGCCGA  -0.213
177. GAGAGCTC  -0.215
178. GCCTCACC  -0.232
179. GCCATGGC  -0.246
180. CCAGCCGG  -0.247
181. AGGTGGCC  -0.286
182. GCCTGGCC  -0.292
183. CGGCCCTC  -0.331
184. AGGCCCCC  -0.398

With CATGTTTA the “PBM E-score” value was 0.399 (active).
In the case of CATGTTTC, the “PBM E-score” value was 0.355 (active).
With CTTGTAAA the “PBM E-score” value was 0.365 (active).
CTTGTAAC was tested, and the “PBM E-score” value was 0.424 (active).
For GTAGACAA, the “PBM E-score” value was 0.313 (active).
For ATAGACAT, the “PBM E-score” value was 0.321 (active).
ATGTATCA was tested, and the “PBM E-score” value was 0.321 (active).
ATGTATCC was tested, and the “PBM E-score” value was 0.332 (active).
In the case of ATGTATCG, the “PBM E-score” value was 0.337 (active).
For AGTAACAT, the “PBM E-score” value was 0.316 (active).
For AATAACAT, the “PBM E-score” value was 0.348 (active).
With ACATATTA the “PBM E-score” value was 0.33 (active).
For ACATATTC, the “PBM E-score” value was 0.329 (active).
With ACATATCA the “PBM E-score” value was ≥ 0.321 (active).
GACTACAC was tested, and the “PBM E-score” value was 0.33 (active).
In the case of AACTACAC, the “PBM E-score” value was 0.355 (active).
For AACTACAT, the “PBM E-score” value was 0.408 (active).
In the case of AACTACAA, the “PBM E-score” value was 0.342 (active).
AACATTGT was tested, and the “PBM E-score” value was ≥ 0.347 (active).
With TACATGGA the “PBM E-score” value was 0.413 (active).
In the case of GACATGGC, the “PBM E-score” value was 0.314 (active).
AACATGGC was tested, and the “PBM E-score” value was 0.328 (active).
With AACATGGT the “PBM E-score” value was 0.37 (active).
AACATGGG was tested, and the “PBM E-score” value was 0.351 (active).
With AACATGGA the “PBM E-score” value was 0.325 (active).
For GACATGGA, the “PBM E-score” value was 0.345 (active).
In the case of AACAAGAC, the “PBM E-score” value was 0.335 (active).
With AACAAGAA the “PBM E-score” value was 0.321 (active).
For TACAAGAA, the “PBM E-score” value was 0.351 (active).
GACAAGAC was tested, and the “PBM E-score” value was 0.325 (active).
With AACAAGAT the “PBM E-score” value was 0.334 (active).
In the case of ATGACAAC, the “PBM E-score” value was 0.375 (active).
With ATGACAAG the “PBM E-score” value was ≥ 0.378 (active).
For CTGACAAG, the “PBM E-score” value was 0.341 (active).
GGCTTGTA was tested, and the “PBM E-score” value was 0.312 (active).
In the case of AGCTTGTA, the “PBM E-score” value was 0.368 (active).
For CGCTTGTA, the “PBM E-score” value was 0.313 (active).
With CGTGTACA the “PBM E-score” value was ≥ 0.441 (active).
For CGTGTACC, the “PBM E-score” value was 0.35 (active).
GAGGTACA was tested, and the “PBM E-score” value was 0.326 (active).
For ATGGTACA, the “PBM E-score” value was 0.32 (active).
CTGGTACA was tested, and the “PBM E-score” value was 0.319 (active).
In the case of ACTACAAC, the “PBM E-score” value was 0.363 (active).
ACTACAAG was tested, and the “PBM E-score” value was ≥ 0.378 (active).
